Experimental data: PubChem BioAssay AID1069 (NMMLSC, 2008)
Values without a mark were called inactive. Activity calls are given as the source filed them.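 How the source made its calls: active means high combined rank on largest and smallest cell-count-weighted shift across three tests, rank score above 45, floors 50 and 25 (some results past the limit were not filed as active); inactive means the rest.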

test: activators of LNCaP cell differentiation, retest, confirmation, side scatter shift, flow cytometry (AID 1069); conditions: 4 d, at 100 µM, active compounds read high;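 further: LNCaP human prostate cancer cells in low-serum medium with charcoal-stripped FBS; percent of cells with raised granularity gated so DMSO controls show 10%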

| Compound | side scatter shift |
| --- | --- |
| COc1ccc(CCNC(=O)C2CCN(Cc3nc(-c4cccc(Cl)c4)oc3C)CC2)cc1OC | 20% |
| CC(C)N1CCC2(CC1)N=C(c1ccc3c(c1)OCO3)CC(c1cc(Cl)ccc1O)N2 (stereo not drawn) | 26.1% |
| Cc1cc(=O)oc(C)c1C(=O)NCCCN1CCN(c2ccc(F)cc2)CC1 | 8.5% |
| CCOc1ccc(-n2cc(C(=O)N3CCC(C)CC3)c3cc(OC)c(OC)cc3c2=O)cc1 | 16.3% |
| Cc1cc(O)c(-c2cc(C(=O)Nc3ccc(S(=O)(=O)N4CCOCC4)cc3)[nH]n2)cc1C | 5.6% |
| COc1ccc(N2CCN(c3oc(COc4ccccc4Cl)nc3C#N)CC2)cc1 | 24.8% |
| O=C(NCCCN1CCN(c2ccccc2F)CC1)C1CCC(=O)N1C1CCCCC1 (stereo not drawn) | 8% |
| COc1ccc(-c2noc(CCC(=O)NCCCN3CCC(Cc4ccccc4)CC3)n2)cc1 | 21.7% |
| CCn1c(C(=O)NCCCN2CCc3ccccc3C2)cc2sccc21 | 12.5% |
| Cc1cc2c(=O)n(CC(=O)N3CCN(c4ccccc4)CC3)cnc2s1 | 30.4% |
| Cc1oc(-c2cccc(Cl)c2)nc1CN1CCCC(C(=O)NCc2ccco2)C1 (stereo not drawn) | 50% |
| Cc1oc(-c2ccc(Cl)cc2)nc1CN1CCCC(C(=O)NCc2ccco2)C1 (stereo not drawn) | 22.2% |
| COC(=O)CN1CCN(C(=O)c2ccc(F)cc2)c2ccccc2C1 | 12.5% |
| O=C(NCCCN1CCN(c2ccccc2F)CC1)C1CCN(S(=O)(=O)N2CCOCC2)CC1 | 19.9% |
| Cc1nnc(NCc2n[nH]c(=O)c3ccccc23)c2ccccc12 | 46.8% |
| O=C1c2ccccc2C(Nc2ccc3c(c2)OCO3)N1Cc1ccc2c(c1)OCO2 (stereo not drawn) | 23.6% |
| CCOc1ccc(NC(=O)COc2nsnc2N2CCCCC2)cc1 | 8.7% |
| O=C(NCCCN1CCN(c2ccccc2F)CC1)C1CCC(=O)N1C1CCCC1 (stereo not drawn) | 5% |
| O=C(c1ccc(COCC(F)(F)F)o1)N1CCCCCC1 | 16.9% |

| Compound | side scatter shift |
| --- | --- |
| CCOC(=O)C1=C(C)N=c2s/c(=C\c3ccncc3)c(=O)n2C1c1ccc2c(c1)OCO2 (stereo not drawn) | 47.1% |
| CCOC(=O)c1ccc(-c2n[nH]c(=O)c3ccccc23)cc1 | 10.7% |
| CCOC(=O)C1CCN(S(=O)(=O)c2ccc(-c3nc4ccccc4s3)s2)CC1 | 25.7% |
| O=C(NCc1ccc(Cl)cc1)c1noc2c1CCCC2 | 8% |
| CCCS(=O)(=O)N1CCCC(C(=O)NCCCN2CCN(c3cccc(Cl)c3)CC2)C1 (stereo not drawn) | 17% |
| Cc1ccccc1-c1nc(CN2CCCC(C(=O)NCCCN3CCOCC3)C2)c(C)o1 (stereo not drawn) | 72.4% (active) |
| Cc1ccccc1-c1nc(CN2CCC(C(=O)O)CC2)c(C)o1 | 3.7% |
| O=c1cc(-c2ccccc2)[nH]c2ccccc12 | 22.2% |
| Cc1ccccc1-c1nc(CN2CCC(C(=O)NCCCN3CCOCC3)CC2)c(C)o1 | 78.9% (active) |
| CCn1c(=N)n(CC(O)COc2cccc(C)c2)c2ccccc21 (stereo not drawn) | 0% |
| COc1cc2nc(N3CCN(C(=O)C4COc5ccccc5O4)CC3)nc(N)c2cc1OC (stereo not drawn) | 0% (active) |
| N=c1n(CCO)c2ccccc2n1CCOc1ccc(Cl)cc1Cl | 22.2% |
| CCn1c(=O)cc(SCC(=O)NCCN2CCN(Cc3ccccc3)CC2)c2ccccc21 | 70.2% (active) |
| Nc1ccc(-n2ccnc2)cc1 | 37.6% |
| O=C(NCCCN1CCN(c2cccc(Cl)c2)CC1)C1CCC(=O)N1Cc1ccccc1Cl (stereo not drawn) | 33.3% |
| O=C1CCCc2c1cc(C(=O)NC1CCSC1=O)c(=O)n2-c1ccccc1 (stereo not drawn) | 5.9% |
| COC(=O)c1ccccc1NC(=O)CN1CCC(n2nnc3cc(F)ccc32)CC1 | 25.9% |
| CN1CCN(c2oc(COc3ccc(-c4ccccc4)cc3)nc2C#N)CC1 | 40% |
| COc1ccc(CCNC(=O)C2CCN(Cc3nc(-c4ccccc4F)oc3C)CC2)cc1OC | 9% |
